# The panel holds about 79,000 compounds, 15% with a hit somewhere; the sample as a whole holds those more often. Values without a mark were called inactive. The source made the active and inactive calls. Rule as the data show it: active = growth inhibition above about 70%; inactive = the rest.
# Tests used:
# [1] = NCI Yeast Anticancer Drug Screen. Data for the rad50 strain (AID 155);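 also: 0% = growth of vehicle-only cultures of the same strain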; details: S. cerevisiae rad50 strain growth inhibition, hits give high values
# How it was run: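 Genetically altered yeast (DNA repair pathway); compound treatment; growth inhibition vs vehicle ctrl.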
# [2] = NCI Yeast Anticancer Drug Screen. Data for the mec2-1 strain (AID 157); details: S. cerevisiae mec2-1 strain, hits give high values
# How it was run: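 Mutant yeast (mec2-1) grown with compound; growth inhibition relative to vehicle control reported.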
# [3] = NCI Yeast Anticancer Drug Screen. Data for the sgs1 mgt1 strain (AID 161);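 also: 0% = growth of cultures given vehicle only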; details: S. cerevisiae sgs1 mgt1 strain, hits give high values
# How it was run: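 Growth of a repair-deficient yeast mutant was monitored after compound treatment and expressed as inhibition relative to vehicle-treated cultures.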
# [4] = NCI Yeast Anticancer Drug Screen. Data for the cln2 rad14 strain (AID 165);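 also: 0% = growth equal to vehicle treated cultures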; details: S. cerevisiae cln2 rad14 strain, hits give high values
# How it was run: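 Readout is yeast growth inhibition versus vehicle-treated controls, using a strain with cln2 and rad14 alterations exposed to compound.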
# [5] = NCI Yeast Anticancer Drug Screen. Data for the bub3 strain (AID 167); details: S. cerevisiae bub3 mutant strain, hits give high values
# How it was run: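 Yeast carrying a defined mutation is treated with each compound, and growth is compared with that of vehicle-exposed cells to give inhibition.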
# [6] = NCI Yeast Anticancer Drug Screen. Data for the mlh1 rad18 strain (AID 175); details: S. cerevisiae mlh1 rad18 strain growth inhibition, hits give high values
# How it was run: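 Genetically defined yeast (DNA repair-deficient) exposed to compounds; growth inhibition determined relative to vehicle.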
# [7] = at 5.0 µM (retest, dose inferred, filed as 0.5)
# [8] = at 50.0 µM (retest, dose inferred, filed as 5.0)
Compound,"growth inhibition [1, 7] [%]","growth inhibition [1, 8]",growth inhibition ([1]; at 50.0 µM),"growth inhibition [2, 7] [%]","growth inhibition [2, 8]",growth inhibition ([2]; at 50.0 µM),"growth inhibition [3, 7]","growth inhibition [3, 8]",growth inhibition ([3]; at 50.0 µM),"growth inhibition [4, 7] [%]","growth inhibition [4, 8]",growth inhibition ([4]; at 50.0 µM),"growth inhibition [5, 7]","growth inhibition [5, 8]",growth inhibition ([5]; at 50.0 µM),"growth inhibition [6, 7]","growth inhibition [6, 8]",growth inhibition ([6]; at 50.0 µM)
COc1ccc(/C=C2\CN(C)C/C(=C\c3ccc(OC)cc3)C2=O)cc1,22,75% (active),14.2%,18,79% (active),21.6%,3%,87% (active),31.9%,15,70% (active),38.8%,3%,85% (active),30.8%,25%,87% (active),26.9%
Cc1nn(C(=O)c2ccccc2O)c2c1C(c1ccc([N+](=O)[O-])cc1)SC(N)=N2 (configuration not stated),6,81% (active),35.5%,-4,80% (active),47%,-1%,89% (active),69.5%,-8,36%,12.3%,-8%,71% (active),91.2% (active),10%,96% (active),53.4%
C=CCOc1cc(NC(=S)c2sccc2C)ccc1Cl,3,88% (active),81.5% (active),-5,89% (active),87.2% (active),-9%,88% (active),85% (active),2,89% (active),80.2% (active),28%,94% (active),81.3% (active),3%,91% (active),81.9% (active)
O=c1[nH]c2c([N+](=O)[O-])cc(Cl)cc2nc1/C=C(\O)c1ccccn1,8,61%,51.8%,-1,26%,5.8%,7%,41%,49.2%,4,52%,37%,14%,27%,12.1%,11%,46%,79.2% (active)
N/C(=N\N=C/c1ccc(O)c(O)c1O)NO,-2,26%,41.1%,5,21%,17.8%,-7%,8%,28.5%,-2,-6%,17.7%,-4%,-3%,4.2%,-5%,7%,64.7%
NNc1cc(C(F)(F)F)nc2ccccc12,-133,-80%,35.5%,-48,-46%,3.1%,-53%,-48%,-21.1%,-56,-88%,34.1%,-65%,-75%,1.45%,-108%,-95%,64.8%
CC1SC2(C(=O)Nc3ccc(Br)cc32)N(c2ccc(Cl)cc2)C1=O (configuration not stated),13,99% (active),50.4%,2,99% (active),99.5% (active),-2%,98% (active),56.1%,-3,95% (active),90.8% (active),15%,99% (active),96.9% (active),10%,99% (active),-8.55%
COc1cc(NS(=O)(=O)c2ccc(NC(C)c3ccc4cccnc4c3O)cc2)nc(OC)n1 (configuration not stated),3,81% (active),95.1% (active),2,40%,97.2% (active),1%,87% (active),69.4%,-3,78% (active),66%,-2%,88% (active),96.8% (active),5%,82% (active),97.3% (active)
[CH3][Sn]1([CH3])[O]C(=O)CCN=Cc2c(ccc3ccccc23)[O][Sn]([CH3])([CH3])[O]C(=O)CCN=Cc2c(ccc3ccccc23)[O]1,57,98% (active),90.6% (active),61,99% (active),92.8% (active),82% (active),99% (active),93% (active),24,99% (active),91.7% (active),84% (active),98% (active),92.3% (active),93% (active),99% (active),89.8% (active)

# From PubChem BioAssay (NCI)
